Measurements as given in PubChem BioAssay (Tox21).
Values joined by “and” are separate entries in the source; they are usually repeats but may differ in a detail not shown here. Equal values may be shown once. Inconclusive results are not listed. Active and inactive are the calls of the source. Unless noted, calls follow the shape of the full dose curve.

Assays:
[1] = Nuclear factor erythroid 2-related factor 2/antioxidant responsive element (Nrf2/ARE) small molecule agonists: luciferase reporter gene qHTS assay in human keratinocytes (AID 1919969); also: nearly all actives have a fitted effect of over 35% in size; also: potency is read from the fitted curve at half-maximal effect
[2] = target: Gonadotropin-releasing hormone receptor (Homo sapiens) (UniProt P30968); assay: Human gonadotropin-releasing hormone receptor (GnRHR) small molecule agonists, calcium flux assay in GnRHR-HEK293 cells (AID 1920063); also: nearly all actives have a fitted effect of over 35% in size; also: potency is read from the fitted curve at half-maximal effect
Gonadotropin-releasing hormone receptor (Homo sapiens), sequence (P30968 whole entry, looked up): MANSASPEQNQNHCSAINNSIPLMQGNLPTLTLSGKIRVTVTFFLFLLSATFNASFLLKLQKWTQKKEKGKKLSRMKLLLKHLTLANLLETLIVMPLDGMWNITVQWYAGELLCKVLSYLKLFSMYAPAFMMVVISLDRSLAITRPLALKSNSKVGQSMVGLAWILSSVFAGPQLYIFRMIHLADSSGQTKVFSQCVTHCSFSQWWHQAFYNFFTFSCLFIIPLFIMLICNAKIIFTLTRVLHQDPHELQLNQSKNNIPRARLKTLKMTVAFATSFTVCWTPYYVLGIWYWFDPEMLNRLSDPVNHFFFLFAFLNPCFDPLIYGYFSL
How it was run: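 We seeded human GnRHR-expressing HEK293 cells for 18 hours, loaded them with calcium dye for an hour at 37 C, added test compounds, and recorded fluorescence intensity kinetically for three minutes.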

[3] = G protein-coupled receptor (GPCR) small molecule agonists, calcium flux assay: HEK293 wild type cell line counter screen (AID 1920065); also: potency is read from the fitted curve at half-maximal effect
How it was run: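 Calcium-sensitive dye, loaded 1 h at 37 C into cells cultured 18 h, reports compound-evoked calcium release as fluorescence (Ex/Em 480/540), measured over 3 min. Agonist mode; 15-point titrations, triplicate.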

[4] = p53 small molecule agonists, cell-based qHTS assay with human liver microsomes (AID 1963577);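 also: p53 response element beta-lactamase reporter cells with liver microsomes plus NADPH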
How it was run: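 Metabolically competent format: test substances, human liver microsomes and NADPH (both 0.5 mg/mL final) incubated with p53RE-bla cells 16 h at 37 C. Beta-lactamase reporter signal then quantified by fluorescence.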

[5] = p53 small molecule agonists, cell-based qHTS assay with rat liver microsomes (AID 1963578)
How it was run: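 Each plate received p53RE-bla cells, then compound, then rat liver microsomes and NADPH (both 0.5 mg/mL final). Plates were held 16 h at 37 C, and beta-lactamase activity was detected with LiveBLAzer over 2 h.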

[6] = p53 small molecule agonists, cell-based qHTS assay with rat liver microsomes: qHTS cell viability counter screen (AID 1963580); also: nearly all actives have a fitted effect of over 45% in size
How it was run: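 In HCT-116 cells carrying a p53 response element-bla reporter, compounds were metabolically activated in situ by rat liver microsomes with NADPH over 16 h. Cell ATP content then served as the cytotoxicity measure.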

[7] = target: Muscarinic acetylcholine receptor M1 (Homo sapiens) (UniProt P11229); assay: Cholinergic receptor muscarinic 1 (CHRM1) small molecule agonists, cell-based qHTS assay (AID 1963589); also: nearly all actives have a fitted effect of over 35% in size; also: potency is read from the fitted curve at half-maximal effect
Muscarinic acetylcholine receptor M1 (Homo sapiens), sequence (P11229 whole entry, looked up): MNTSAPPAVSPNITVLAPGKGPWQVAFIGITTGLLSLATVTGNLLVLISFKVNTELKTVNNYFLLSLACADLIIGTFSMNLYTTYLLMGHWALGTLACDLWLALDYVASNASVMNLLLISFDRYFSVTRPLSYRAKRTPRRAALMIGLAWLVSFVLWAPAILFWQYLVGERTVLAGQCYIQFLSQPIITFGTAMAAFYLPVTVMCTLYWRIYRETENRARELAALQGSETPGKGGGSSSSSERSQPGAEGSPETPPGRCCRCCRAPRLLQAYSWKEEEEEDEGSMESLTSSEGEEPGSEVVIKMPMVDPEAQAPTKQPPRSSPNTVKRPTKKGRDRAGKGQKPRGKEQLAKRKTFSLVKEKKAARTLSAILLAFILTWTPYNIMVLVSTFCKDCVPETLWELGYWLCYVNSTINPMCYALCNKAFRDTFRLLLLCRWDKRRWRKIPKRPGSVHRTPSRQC
How it was run: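 Measures agonist-induced intracellular calcium rise. Stable human CHRM1 CHO line, 1 h dye load at 37 C, compounds from DMSO, kinetic fluorescence read.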

[8] = cAMP Responsive Elements (CRE) small molecule agonists, cell-based qHTS assay (AID 1963590)
How it was run: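 A CRE-responsive beta-lactamase reporter in HEK 293T cells was used. Treatment ran 3 h at 37 C; detection used LiveBLAzer B/G FRET substrate for 2 h at room temperature.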

[9] = target: Beta-2 adrenergic receptor (Homo sapiens) (UniProt P07550); assay: Adrenergic beta2 receptor (ADRB2) small molecule antagonists, cell-based qHTS assay (AID 1963592); also: nearly all actives have a fitted effect of over 50% in size; also: potency is read from the fitted curve at half-maximal effect
Beta-2 adrenergic receptor (Homo sapiens), sequence (P07550 whole entry, looked up): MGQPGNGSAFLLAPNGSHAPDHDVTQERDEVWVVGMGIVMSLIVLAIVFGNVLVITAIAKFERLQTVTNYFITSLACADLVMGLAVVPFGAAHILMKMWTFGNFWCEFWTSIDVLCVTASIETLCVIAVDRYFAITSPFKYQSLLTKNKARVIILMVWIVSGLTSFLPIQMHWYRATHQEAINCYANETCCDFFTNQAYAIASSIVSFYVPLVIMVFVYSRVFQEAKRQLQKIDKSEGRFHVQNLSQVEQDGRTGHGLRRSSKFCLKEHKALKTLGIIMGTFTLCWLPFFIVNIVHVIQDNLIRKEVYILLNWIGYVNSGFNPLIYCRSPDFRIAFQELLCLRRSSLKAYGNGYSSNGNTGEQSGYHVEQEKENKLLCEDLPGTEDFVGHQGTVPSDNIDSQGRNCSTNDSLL
How it was run: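 Cells (CHO, stable ADRB2 overexpression) incubated 18-20hr at 37C; compounds added from DMSO; agonist mix (1nM isoproterenol, 100uM IBMX, 25uM Ro-20-1724) added; 0.5hr RT; d2-cAMP and anti-cAMP-cryptate added; 1hr RT; 665/615 nm read.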

[10] = target: D(2) dopamine receptor (Homo sapiens) (UniProt P14416); assay: Dopamine D2 receptor (DRD2) small molecule antagonists, cell-based qHTS assay (AID 1963595; active = well fitted inhibition curve with a large enough effect in the signal ratio in the repeat runs, with a control signal flat; the % refers to the signal ratio; also: potency is read from the fitted curve at half-maximal effect)
D(2) dopamine receptor (Homo sapiens), sequence (P14416 whole entry, looked up): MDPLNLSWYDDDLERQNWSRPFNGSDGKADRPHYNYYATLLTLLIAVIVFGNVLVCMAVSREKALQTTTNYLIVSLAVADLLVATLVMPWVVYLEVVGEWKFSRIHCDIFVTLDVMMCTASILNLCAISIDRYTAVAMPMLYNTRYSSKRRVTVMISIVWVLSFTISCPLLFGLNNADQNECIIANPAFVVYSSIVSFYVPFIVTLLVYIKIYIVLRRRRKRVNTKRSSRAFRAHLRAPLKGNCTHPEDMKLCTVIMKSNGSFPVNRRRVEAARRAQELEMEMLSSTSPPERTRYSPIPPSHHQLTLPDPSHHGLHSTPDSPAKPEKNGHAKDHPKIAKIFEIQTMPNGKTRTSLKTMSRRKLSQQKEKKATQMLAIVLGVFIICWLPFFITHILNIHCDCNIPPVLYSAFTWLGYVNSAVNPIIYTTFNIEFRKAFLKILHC
How it was run: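 HEK293 cells stably expressing DRD2 were preincubated with 0.1 mM Ro20-1724, then with compound for 10 min at room temperature. Cells were stimulated with 200 nM NKH477 plus 12 nM quinpirole for 30 min, and cAMP was read by HTRF.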

[11] = target: KiSS-1 receptor (Homo sapiens) (UniProt Q969F8); assay: Human kisspeptin (KISS1R) small molecule agonists, calcium flux assay in KISS1R-HEK293 cells (AID 1920064; active = well fitted activation curve with a large enough effect in the repeat runs)
KiSS-1 receptor (Homo sapiens), sequence (Q969F8 whole entry, looked up): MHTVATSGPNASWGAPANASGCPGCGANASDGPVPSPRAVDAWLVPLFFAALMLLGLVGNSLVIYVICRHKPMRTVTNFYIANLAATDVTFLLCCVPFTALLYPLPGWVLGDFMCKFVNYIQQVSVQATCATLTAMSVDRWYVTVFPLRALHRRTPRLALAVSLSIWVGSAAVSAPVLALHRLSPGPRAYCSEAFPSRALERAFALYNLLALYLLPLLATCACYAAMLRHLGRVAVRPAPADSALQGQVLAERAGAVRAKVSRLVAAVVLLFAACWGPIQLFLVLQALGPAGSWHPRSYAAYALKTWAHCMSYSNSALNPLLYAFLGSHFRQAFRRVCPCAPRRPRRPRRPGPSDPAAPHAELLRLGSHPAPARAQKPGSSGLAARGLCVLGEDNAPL
How it was run: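 Kinetic calcium assay, 1 s sampling over 3 min at Ex/Em 480/540, in HEK293 cells engineered with human KISS1R; compounds delivered in DMSO after 1 h dye loading.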

[12] = p53 small molecule agonists, cell-based qHTS assay with human liver microsomes: qHTS cell viability counter screen (AID 1963579); also: nearly all actives have a fitted effect of over 45% in size; also: potency is read from the fitted curve at half-maximal effect
How it was run: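 Tox21 library compounds, delivered from DMSO stocks, were tested on p53RE-bla cells together with 0.5 mg/mL human liver microsomes and 0.5 mg/mL NADPH (final) over 16 h at 37 C; CellTiter-Glo luminescence served as the cytotoxicity measure.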

[13] = target: 5-hydroxytryptamine receptor 2A (Homo sapiens) (UniProt P28223); assay: 5-hydroxytryptamine receptor 2A (HTR2A) small molecule agonists, cell-based qHTS assay (AID 1963587); also: nearly all actives have a fitted effect of over 30% in size; also: potency is read from the fitted curve at half-maximal effect
5-hydroxytryptamine receptor 2A (Homo sapiens), sequence (P28223 whole entry, looked up): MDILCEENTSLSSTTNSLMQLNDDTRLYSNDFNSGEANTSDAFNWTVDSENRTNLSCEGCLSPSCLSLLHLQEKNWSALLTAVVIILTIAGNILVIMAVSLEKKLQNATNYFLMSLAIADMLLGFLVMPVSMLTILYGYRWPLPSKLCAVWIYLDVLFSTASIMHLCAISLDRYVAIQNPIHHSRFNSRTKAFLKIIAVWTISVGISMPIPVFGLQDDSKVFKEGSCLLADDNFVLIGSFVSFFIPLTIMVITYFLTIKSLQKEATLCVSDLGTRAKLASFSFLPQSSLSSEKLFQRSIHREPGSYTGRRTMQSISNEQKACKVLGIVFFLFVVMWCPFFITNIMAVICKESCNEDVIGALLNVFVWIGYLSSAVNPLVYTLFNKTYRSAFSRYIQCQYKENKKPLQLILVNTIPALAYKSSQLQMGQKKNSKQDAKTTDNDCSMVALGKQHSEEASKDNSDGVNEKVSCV
How it was run: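 HTR2A-CHO cells, plated 18 h at 37 C/5% CO2, dye-loaded 1 h at 37 C; compounds in DMSO added by pin tool (agonist mode). Intracellular calcium flux read as kinetic fluorescence on FDSS over 2 min at 1 s intervals.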

[14] = target: Muscarinic acetylcholine receptor M1 (Homo sapiens) (UniProt P11229); assay: Cholinergic receptor muscarinic 1 (CHRM1) small molecule antagonists, cell-based qHTS assay (AID 1963588); also: nearly all actives have a fitted effect of over 40% in size
How it was run: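 CHRM1-CHO calcium-flux assay, antagonist mode. Cells were seeded 18 h, dye-loaded 1 h at 37 C and given compound for 5 min at RT, then acetylcholine was added at 50nM. FDSS fluorescence was read 3 min; 15 concentrations, three runs.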

[15] = target: Beta-2 adrenergic receptor (Homo sapiens) (UniProt P07550); assay: Adrenergic beta2 receptor (ADRB2) small molecule agonists, cell-based qHTS assay (AID 1963593);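 also: CHO cells stably overexpressing human ADRB2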
How it was run: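 CHO cells stably over-expressing ADRB2 were plated overnight at 37C, then dosed with compounds plus a stimulation mix containing 100uM IBMX and 25uM Ro-20-1724 for 0.5hr at room temperature. cAMP was measured by HTRF competition, 1hr.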

[16] = target: D(2) dopamine receptor (Homo sapiens) (UniProt P14416); assay: Dopamine D2 receptor (DRD2) small molecule agonists, cell-based qHTS assay (AID 1963594); also: nearly all actives have a fitted effect of over 35% in size; also: potency is read from the fitted curve at half-maximal effect
How it was run: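 HEK293 cells stably expressing DRD2 were cultured 24 h at 37 C, then given Ro20-1724 (0.1 mM final) and compounds for 10 min at room temperature. NKH477 (200nM) was then added for 30 min. cAMP was read by HTRF.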

[17] = p53 small molecule agonists, cell-based qHTS assay: qHTS cell viability counter screen (AID 1963581); also: nearly all actives have a fitted effect of over 45% in size
How it was run: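 Following 5 h attachment, HCT-116 p53RE-bla cells took up compound for 16 h at 37 C; the reporter was read with B/G FRET substrate (2 h RT), and viability then via CellTiter-Glo ATP luminescence.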

[18] = target: 5-hydroxytryptamine receptor 2A (Homo sapiens) (UniProt P28223); assay: 5-hydroxytryptamine receptor 2A (HTR2A) small molecule antagonists, cell-based qHTS assay (AID 1963586); also: nearly all actives have a fitted effect of over 45% in size
How it was run: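 Antagonist-mode intracellular calcium assay: DOI (4 nM) added after 5 min compound pre-incubation at room temperature to dye-loaded HTR2A-CHO cells. Fluorescence followed for 3 min, sampled every second.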

[19] = cAMP Responsive Elements (CRE) small molecule antagonists, cell-based qHTS assay (AID 1963591; active = well fitted inhibition curve with a large enough effect in the signal ratio in the repeat runs, not every such curve was filed as active; the % refers to the signal ratio)
How it was run: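 HEK293T cells carrying a CRE-driven beta-lactamase reporter receive compound and NKH477 (0.25 uM final) for 3 h. Fluorescence from LiveBLAzer B/G FRET substrate is read after 2 h at room temperature.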

[20] = p53 small molecule agonists, cell-based qHTS assay (AID 1963582; active = well fitted activation curve with a large enough effect in the signal ratio in the repeat runs, not every such curve was filed as active; the % refers to the signal ratio; also: potency is read from the fitted curve at half-maximal effect)
How it was run: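 In this cell-based concentration-response screen, a p53 response element drives beta-lactamase; cells received DMSO-borne compounds after 5 h culture and were incubated a further 16 h before FRET substrate development.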

Measured: Potency

O=C1NCN(c2ccccc2)C12CCN(CCCOc1ccc(F)cc1)CC2
active: [2] 9.52 µM | [3] 10.7 µM | [7] 4.77 µM | [9] 5.96 µM | [10] 0.106 µM
inactive: [1] | [4] | [5] | [6] | [8]

O=C(Nc1ccccc1)Nc1ccnc(Cl)c1
not listed: [4] | [5] | [8] | [17] | [18] | [19] | [20]
inactive: all other assays above

CC(C)(C)c1cc(O)ccc1O
active: [1] 24.3 µM and 30.6 µM
not listed: [2] | [15] | [16] | [20]
inactive: all other assays above

CCc1cc2c(s1)-n1c(C)nnc1CN=C2c1ccccc1Cl
not listed: [4] | [5] | [15] | [17] | [19] | [20]
inactive: all other assays above

O=[N+]([O-])c1c2ccccc2cc2ccccc12
active: [1] 21.4 µM
inactive: [2] | [3] | [5] | [12] | [6] | [14] | [7] | [16]

CC(=O)/C=C/c1ccc2c(c1)OCO2
active: [1] 61.4 µM | [20] 41 µM
not listed: [3] | [5] | [8] | [9] | [10] | [15] | [19]
inactive: all other assays above

Nc1ccc([N+](=O)[O-])cc1Cl
not listed: [3] | [6] | [9]
inactive: all other assays above

CCOP(=S)(OCC)Oc1nc(Cl)n(C(C)C)n1
not listed: [4] | [5] | [7] | [17]
inactive: all other assays above

FC(Cl)(Cl)C(F)(Cl)Cl
not listed: [4] | [5] | [12] | [15] | [20]
inactive: all other assays above

O=C(O)C(F)(F)C(F)(F)C(F)(F)C(F)(F)C(F)(F)C(F)(F)C(F)(F)C(F)(F)C(F)(F)F
not listed: [2] | [15] | [16]
inactive: all other assays above

CC[C@]1(O)CC[C@H]2[C@@H]3CCC4=CCCC[C@@H]4[C@H]3CC[C@@]21C
not listed: [3] | [7] | [12] | [13] | [14] | [18] | [20]
inactive: all other assays above

Oc1ccc(C2(c3ccc(O)cc3)CCCCC2)cc1
inactive: [1] | [11] | [3] | [4] | [5] | [6] | [13] | [8] | [16] | [10]
active: [12] 43.3 µM

CC(Oc1cccc(Cl)c1)C(=O)O (stereo not given)
not listed: [8] | [11]
inactive: all other assays above

CC(C)c1c(CN(C)C(C)Cc2ccccc2)n(C)n(-c2ccccc2)c1=O (stereo not given)
not listed: [2] | [8] | [10] | [18] | [19]
inactive: all other assays above

CN1C[C@H](CNC(=O)OCc2ccccc2)C[C@@H]2c3cccc4c3c(cn4C)C[C@H]21
inactive: [1] | [2] | [3] | [5] | [17] | [20] | [8] | [16]
active: [10] 10.6 µM

c1cc(OCC2CO2)ccc1Cc1ccc(OCC2CO2)cc1 (stereo not given)
active: [1] 27.4 µM and 27.3 µM
not listed: [8] | [11] | [15] | [19] | [20]
inactive: all other assays above

Oc1ccc([C@H]2CNCc3c2ccc(O)c3O)cc1O
active: [13] 9.52 µM | [16] 17.4 µM
not listed: [4] | [5] | [7] | [9] | [15] | [18] | [20]
inactive: all other assays above

C[N+]1(CCF)[C@@H]2CC[C@H]1CC(OC(=O)C(O)(c1ccccc1)c1ccccc1)C2 (stereo not given in full)
not listed: [2] | [14] | [15] | [19]
inactive: all other assays above
